Measured values: the supplement of paper PMC6411743
± gives the standard deviation of the averaged measurements. The full data set covers some 6,500 targets. This sample favours those with the largest changes.

Experiments:
Experiment in all cases: NP40-soluble protein abundance relative to vehicle (solubility fold change) (ratio); higher = more soluble protein in presence of ATP
DDX50 = target: T1, DDX50 (UniProt Q9BQ39)
T1 sequence (whole entry): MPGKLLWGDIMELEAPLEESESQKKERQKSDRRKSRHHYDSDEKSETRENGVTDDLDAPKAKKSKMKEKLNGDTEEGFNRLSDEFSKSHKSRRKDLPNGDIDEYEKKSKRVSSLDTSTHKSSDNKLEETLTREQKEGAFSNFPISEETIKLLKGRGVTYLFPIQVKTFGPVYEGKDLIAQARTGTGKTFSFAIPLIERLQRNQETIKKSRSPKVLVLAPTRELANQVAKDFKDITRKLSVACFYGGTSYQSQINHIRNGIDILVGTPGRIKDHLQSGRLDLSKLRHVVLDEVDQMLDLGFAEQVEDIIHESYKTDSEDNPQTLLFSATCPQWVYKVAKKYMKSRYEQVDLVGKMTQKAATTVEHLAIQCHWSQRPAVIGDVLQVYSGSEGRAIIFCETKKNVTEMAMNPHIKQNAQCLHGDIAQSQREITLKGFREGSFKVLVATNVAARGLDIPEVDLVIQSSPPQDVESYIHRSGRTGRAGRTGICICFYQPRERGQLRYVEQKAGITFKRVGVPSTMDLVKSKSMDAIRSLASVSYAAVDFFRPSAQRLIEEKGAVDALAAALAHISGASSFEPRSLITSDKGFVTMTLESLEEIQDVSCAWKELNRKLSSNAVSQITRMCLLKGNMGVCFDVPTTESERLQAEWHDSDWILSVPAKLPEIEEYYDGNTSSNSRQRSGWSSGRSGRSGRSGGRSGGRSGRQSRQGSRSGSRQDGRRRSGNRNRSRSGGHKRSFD
Procedure, shortened: (§1)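 Crude Jurkat lysate, prepared by Dounce homogenisation, was exposed to eight concentrations from 0.1 to 10 mM for 10 min at room temperature and then 3 min at 37 °C. Solubilisation used 0.8% NP40 with benzonase for 60 min at 4 °C, followed by ultracentrifugation and TMT labelling of the supernatant for LC-MS/MS. After vsn normalisation of intensities, each value is the fold change against the detergent-processed vehicle within each replicate, across three independent experiments.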

PINX1 = target: T2, PINX1 (UniProt Q96BK5)
T2 sequence (whole entry): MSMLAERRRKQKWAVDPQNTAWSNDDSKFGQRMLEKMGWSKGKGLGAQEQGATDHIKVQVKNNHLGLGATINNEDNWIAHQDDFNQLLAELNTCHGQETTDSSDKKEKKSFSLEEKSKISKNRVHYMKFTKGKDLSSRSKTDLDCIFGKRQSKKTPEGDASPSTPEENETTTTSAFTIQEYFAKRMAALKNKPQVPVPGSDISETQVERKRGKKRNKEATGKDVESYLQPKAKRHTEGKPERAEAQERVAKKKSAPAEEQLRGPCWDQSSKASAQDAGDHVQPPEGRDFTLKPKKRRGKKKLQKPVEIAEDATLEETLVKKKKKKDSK
Procedure, shortened: as §1

[1] = target: T3, UniProt Q969F9|Q969F9-2|G5E9V4
T3 sequence (whole entry): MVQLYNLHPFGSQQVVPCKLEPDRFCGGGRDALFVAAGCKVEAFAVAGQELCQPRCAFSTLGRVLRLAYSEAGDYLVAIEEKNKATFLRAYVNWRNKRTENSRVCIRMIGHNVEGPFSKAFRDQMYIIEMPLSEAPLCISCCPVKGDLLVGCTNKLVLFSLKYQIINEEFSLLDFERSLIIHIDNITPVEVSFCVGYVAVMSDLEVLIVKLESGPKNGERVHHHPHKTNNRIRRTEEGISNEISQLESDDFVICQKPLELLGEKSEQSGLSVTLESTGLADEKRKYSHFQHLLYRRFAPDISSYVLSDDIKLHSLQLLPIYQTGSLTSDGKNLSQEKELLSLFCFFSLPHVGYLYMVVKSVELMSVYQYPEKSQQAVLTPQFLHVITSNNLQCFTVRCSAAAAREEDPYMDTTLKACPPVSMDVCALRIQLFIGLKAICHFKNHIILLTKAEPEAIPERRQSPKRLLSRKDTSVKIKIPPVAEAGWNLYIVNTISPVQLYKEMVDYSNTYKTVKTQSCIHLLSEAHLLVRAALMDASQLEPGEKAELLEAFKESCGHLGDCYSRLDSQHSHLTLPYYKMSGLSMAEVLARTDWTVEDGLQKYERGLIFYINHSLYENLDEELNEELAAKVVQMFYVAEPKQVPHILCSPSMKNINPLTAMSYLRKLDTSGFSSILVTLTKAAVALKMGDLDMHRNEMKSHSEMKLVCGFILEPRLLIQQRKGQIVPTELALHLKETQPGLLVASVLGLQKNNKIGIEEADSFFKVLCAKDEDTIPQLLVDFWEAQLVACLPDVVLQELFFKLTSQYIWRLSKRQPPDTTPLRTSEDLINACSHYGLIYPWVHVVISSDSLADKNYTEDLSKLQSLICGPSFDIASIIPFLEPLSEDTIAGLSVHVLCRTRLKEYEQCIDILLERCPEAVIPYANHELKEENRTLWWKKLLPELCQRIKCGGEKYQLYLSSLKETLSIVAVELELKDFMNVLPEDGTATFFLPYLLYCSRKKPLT
Procedure, shortened: as §1

UniProt Q96G25|Q96G25-2 = target: T4, UniProt Q96G25|Q96G25-2
T4 sequence (whole entry): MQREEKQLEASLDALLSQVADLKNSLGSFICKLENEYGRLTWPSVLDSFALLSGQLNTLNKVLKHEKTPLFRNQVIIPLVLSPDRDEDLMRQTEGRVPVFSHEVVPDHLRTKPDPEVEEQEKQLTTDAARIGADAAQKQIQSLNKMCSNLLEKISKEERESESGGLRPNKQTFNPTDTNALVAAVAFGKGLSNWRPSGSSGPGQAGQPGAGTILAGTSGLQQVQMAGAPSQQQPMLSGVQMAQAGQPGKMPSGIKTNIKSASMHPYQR
Procedure, shortened: as §1

UniProt Q9BUA3 = target: T5, UniProt Q9BUA3
T5 sequence (whole entry): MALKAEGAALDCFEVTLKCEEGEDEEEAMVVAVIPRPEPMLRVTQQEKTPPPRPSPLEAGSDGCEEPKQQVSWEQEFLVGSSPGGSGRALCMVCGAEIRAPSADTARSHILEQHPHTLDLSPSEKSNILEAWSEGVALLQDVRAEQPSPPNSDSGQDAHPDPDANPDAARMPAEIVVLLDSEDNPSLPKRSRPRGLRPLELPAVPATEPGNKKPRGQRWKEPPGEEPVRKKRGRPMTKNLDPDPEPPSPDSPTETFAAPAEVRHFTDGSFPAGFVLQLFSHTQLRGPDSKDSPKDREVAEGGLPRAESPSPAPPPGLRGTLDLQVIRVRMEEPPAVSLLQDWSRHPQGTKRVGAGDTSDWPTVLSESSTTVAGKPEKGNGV
Procedure, shortened: as §1

UniProt Q9H993 = target: T6, UniProt Q9H993
T6 sequence (whole entry): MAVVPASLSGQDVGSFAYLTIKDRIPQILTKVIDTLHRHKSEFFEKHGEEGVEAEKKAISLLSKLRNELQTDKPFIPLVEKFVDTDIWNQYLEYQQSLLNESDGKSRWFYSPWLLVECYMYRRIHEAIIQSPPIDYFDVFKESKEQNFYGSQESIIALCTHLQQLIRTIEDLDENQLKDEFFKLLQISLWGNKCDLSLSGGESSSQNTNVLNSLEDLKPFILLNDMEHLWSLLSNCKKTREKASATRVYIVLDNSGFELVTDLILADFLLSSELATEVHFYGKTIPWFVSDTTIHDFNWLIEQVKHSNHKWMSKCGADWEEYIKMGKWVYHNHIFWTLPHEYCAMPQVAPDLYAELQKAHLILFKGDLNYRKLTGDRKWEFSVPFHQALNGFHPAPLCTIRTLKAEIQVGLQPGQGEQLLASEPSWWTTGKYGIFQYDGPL
Procedure, shortened: as §1

VRK1 = target: T7, VRK1 (UniProt Q99986)
T7 sequence (whole entry): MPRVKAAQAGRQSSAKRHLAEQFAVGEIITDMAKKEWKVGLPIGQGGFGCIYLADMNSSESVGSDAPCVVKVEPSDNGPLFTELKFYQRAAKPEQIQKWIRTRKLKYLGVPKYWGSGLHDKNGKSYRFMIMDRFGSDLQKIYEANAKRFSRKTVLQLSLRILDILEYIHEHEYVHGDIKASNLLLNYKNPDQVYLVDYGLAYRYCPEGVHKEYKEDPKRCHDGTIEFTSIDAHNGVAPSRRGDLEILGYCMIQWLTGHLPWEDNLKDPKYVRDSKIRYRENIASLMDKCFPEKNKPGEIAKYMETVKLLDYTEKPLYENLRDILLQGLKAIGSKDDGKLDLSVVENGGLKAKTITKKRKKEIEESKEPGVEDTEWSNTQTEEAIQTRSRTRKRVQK
Procedure, shortened: as §1

SMILES: Nc1ncnc2c1ncn2[C@@H]1O[C@H](COP(=O)(O)OP(=O)(O)OP(=O)(O)O)[C@@H](O)[C@H]1O [adenosine triphosphate]
- NP40-soluble protein abundance (DDX50; concentration: 1mM): 1.35 ± 0.086
- NP40-soluble protein abundance (DDX50; concentration: 2mM): 1.67 ± 0.17
- NP40-soluble protein abundance (DDX50; concentration: 4mM): 2.19 ± 0.26
- NP40-soluble protein abundance (DDX50; concentration: 6mM): 2.88 ± 0.35
- NP40-soluble protein abundance (DDX50; concentration: 8mM): 3.54 ± 0.54
- NP40-soluble protein abundance (DDX50; concentration: 10mM): 4.32 ± 0.63
- NP40-soluble protein abundance (PINX1; concentration: 1mM): 1.52 ± 0.023
- NP40-soluble protein abundance (PINX1; concentration: 2mM): 1.64 ± 0.086
- NP40-soluble protein abundance (PINX1; concentration: 4mM): 1.78 ± 0.11
- NP40-soluble protein abundance (PINX1; concentration: 6mM): 1.95 ± 0.1
- NP40-soluble protein abundance (PINX1; concentration: 8mM): 1.91 ± 0.13
- NP40-soluble protein abundance (PINX1; concentration: 10mM): 2.03 ± 0.14
- NP40-soluble protein abundance ([1]; concentration: 1mM): 1.07 ± 0.16
- NP40-soluble protein abundance ([1]; concentration: 2mM): 1.11 ± 0.22
- NP40-soluble protein abundance ([1]; concentration: 4mM): 1.05 ± 0.26
- NP40-soluble protein abundance ([1]; concentration: 6mM): 1.05 ± 0.15
- NP40-soluble protein abundance ([1]; concentration: 8mM): 0.905 ± 0.044
- NP40-soluble protein abundance ([1]; concentration: 10mM): 0.962 ± 0.11
- NP40-soluble protein abundance (UniProt Q96G25|Q96G25-2; concentration: 1mM): 1 ± 0.11
- NP40-soluble protein abundance (UniProt Q96G25|Q96G25-2; concentration: 2mM): 0.976 ± 0.074
- NP40-soluble protein abundance (UniProt Q96G25|Q96G25-2; concentration: 4mM): 1.06 ± 0.035
- NP40-soluble protein abundance (UniProt Q96G25|Q96G25-2; concentration: 6mM): 1.07 ± 0.11
- NP40-soluble protein abundance (UniProt Q96G25|Q96G25-2; concentration: 8mM): 0.993 ± 0.039
- NP40-soluble protein abundance (UniProt Q96G25|Q96G25-2; concentration: 10mM): 0.965 ± 0.1
- NP40-soluble protein abundance (UniProt Q9BUA3; concentration: 1mM): 1.02 ± 0.11
- NP40-soluble protein abundance (UniProt Q9BUA3; concentration: 2mM): 1.03 ± 0.09
- NP40-soluble protein abundance (UniProt Q9BUA3; concentration: 4mM): 1.03 ± 0.082
- NP40-soluble protein abundance (UniProt Q9BUA3; concentration: 6mM): 1.04 ± 0.12
- NP40-soluble protein abundance (UniProt Q9BUA3; concentration: 8mM): 0.992 ± 0.08
- NP40-soluble protein abundance (UniProt Q9BUA3; concentration: 10mM): 1 ± 0.019
- NP40-soluble protein abundance (UniProt Q9H993; concentration: 1mM): 1.08 ± 0.068
- NP40-soluble protein abundance (UniProt Q9H993; concentration: 2mM): 1.05 ± 0.06
- NP40-soluble protein abundance (UniProt Q9H993; concentration: 4mM): 1.02 ± 0.039
- NP40-soluble protein abundance (UniProt Q9H993; concentration: 6mM): 0.991 ± 0.072
- NP40-soluble protein abundance (UniProt Q9H993; concentration: 8mM): 1.04 ± 0.047
- NP40-soluble protein abundance (UniProt Q9H993; concentration: 10mM): 1.01 ± 0.053
- NP40-soluble protein abundance (VRK1; concentration: 1mM): 1.39 ± 0.026
- NP40-soluble protein abundance (VRK1; concentration: 2mM): 1.43 ± 0.021
- NP40-soluble protein abundance (VRK1; concentration: 4mM): 1.44 ± 0.039
- NP40-soluble protein abundance (VRK1; concentration: 6mM): 1.51 ± 0.057
- NP40-soluble protein abundance (VRK1; concentration: 8mM): 1.52 ± 0.031
- NP40-soluble protein abundance (VRK1; concentration: 10mM): 1.48 ± 0.063
